# Measured values from PubChem BioAssay AID1986 (Sanford-Burnham Center for Chemical Genomics, 2009).
# In all, about 290,000 compounds went through this assay and about 890 (0.31%) were called active. The sample holds actives, similar compounds and a random draw of the others, so the mix is not that of the screen. Rule as the data show it: active = inhibition mostly above about 52% (no sharp cut-off); inactive = mostly below about 76%.
# Assay: inhibitors of HIV fusion peptide binding, primary screen, biochemical, uHTS, fluorescence dequenching (AID 1986)
# Settings: cell-free peptide binding, 30 min, stronger effect = higher value
# [1] = measured here: repeat confirmation average inhibition, at 18.6 µM
SMILES,inhibition (at 20 µM),inhibition [1] [%]
O=C(O)/C=C/C(=O)N(CC1CCCO1)C1CC(=O)N(c2c(Cl)cccc2Cl)C1=O (configuration not stated),7.8% (inactive),
CCc1ccc2[nH]c3nc(SCc4nnc(-c5ccc(C)cc5)o4)nnc3c2c1,1.4% (inactive),
Cc1ccc(C)c2[nH]c(=O)c(CN(Cc3cccs3)C(=S)NCc3ccco3)cc12,16.7% (inactive),
O=C1NC(=Nc2ccc(O)cc2)S/C1=C\C=C\c1ccco1,41.3% (inactive),
COc1cc2ccccc2cc1C(=O)NC(=S)Nc1cccc(C(=O)O)c1,58.8% (active),
CCOC(=O)CC1C(=O)NCCN1c1nc2c(C)cccn2c(=O)c1/C=C1\SC(=S)N(CC(C)C)C1=O (configuration not stated),117% (active),
O=[N+]([O-])c1c(NCCO)cc(N2CCC3(CC2)OCCO3)c2nonc12,-2.2% (inactive),
CCOc1ccc(/C=C2\N=C(c3cccs3)OC2=O)cc1OC,6.4% (inactive),
COc1ccc(C)cc1S(=O)(=O)N1CCN(c2ccccc2)CC1,-0.9% (inactive),
O=C(CN1C(=O)C2CC=CCC2C1=O)NCc1cccs1 (configuration not stated),-0.4% (inactive),
C/C(O)=C/c1nc2ccccc2[nH]c1=O,0.1% (inactive),
N#Cc1c(-c2cccc(Br)c2)cc(-c2ccco2)[nH]c1=O,81.5% (active),
O=C(CN1C(=O)NC2(CCCCCCC2)C1=O)N1CCN(C(=O)c2ccco2)CC1,1.6% (inactive),
CCOC(=O)N1CCN(C(=O)C2CCN(S(=O)(=O)c3c(C)cc(C)cc3C)CC2)CC1,-1.7% (inactive),
O=C(O)c1cccc(NC(=S)N/N=C/c2cccc(O)c2)c1,1.3% (inactive),
Oc1[nH]c2ccccc2c1N=Nc1ccccc1,146% (inactive),
CCOc1ccc(/C=C(\C)C(=O)c2c(C)cc(C)[nH]c2=O)cc1,-0.3% (inactive),
O=C(O)C(Cc1ccccc1)N1C(=O)/C(=C/c2cccs2)SC1=S (configuration not stated),17.7% (inactive),
O=C1c2ccccc2C(=O)N1Cc1cc(Cl)c(O)c([N+](=O)[O-])c1,-1.1% (inactive),
CC(C)N1CCc2c(sc(NC(=S)NC(=O)c3ccccc3)c2C#N)C1,81% (active),
O=S(=O)(c1ccc(C2CCCCC2)cc1)N1CCCC1,-0.2% (inactive),
Cc1cccc(NS(=O)(=O)c2ccc3c(c2)oc(=O)n3C)c1C,2.3% (inactive),
COc1ccc([N+](=O)[O-])cc1NC(=O)COC(C)=O,-1.8% (inactive),

SMILES,inhibition (at 20 µM),inhibition [1] [%]
CCOc1cc(/C=C2/C(=O)NN(c3cccc(Cl)c3)C2=O)ccc1O,31.4% (inactive),
COc1cc(/C=N\Nc2ccc([N+](=O)[O-])cc2)ccc1OCC(=O)Nc1ccc(C)c(C)c1,27.8% (inactive),
CCC1C/C(=C/c2ccco2)C(=O)/C(=C/c2ccco2)C1 (configuration not stated),68.9% (inactive),0.1
O=C(CCl)Nc1cc(S(=O)(=O)N2CCOCC2)ccc1N1CCOCC1,1% (inactive),
COc1ccc2c(ccc[n+]2CC(=O)c2ccccc2)c1,1.3% (inactive),
COC(=O)c1cc(C(=O)c2ccccc2)n2c(=O)/c(=C\N(C)C)sc12,2.2% (inactive),
Cc1cccc(C)c1OCc1cc(C(=O)NCc2ccc(Cl)s2)no1,0.7% (inactive),
CN1Cc2sc(NC(=S)NC(=O)c3ccccc3)c(C#N)c2CC1(C)C,70.3% (active),
CC1(C)Cc2nc3sc4c(N5CCCC5)nnnc4c3cc2CO1,0.1% (inactive),
COc1ccc(-c2cc(-c3ccco3)[nH]c(=O)c2C#N)cc1,48.8% (inactive),
O=C(O)CN1C(=O)/C(=C/c2ccc(N3CCCCC3)o2)SC1=S,7.4% (inactive),
CCN=C1S/C(=C\c2ccc(-c3cccc(C(=O)O)c3)o2)C(=O)N1CC,42% (inactive),
Cc1c(OCC(=O)OC(C)(C)C)ccc2c3c(c(=O)oc12)CCC3,1.6% (inactive),
COc1cccc(NC(=O)Cn2nnc(C(=O)Nc3cc(Cl)ccc3OC)c2N)c1,1.3% (inactive),
COC(=O)c1ccc(N2NC(=O)/C(=C/c3ccc(-c4ccc(Cl)c(C(=O)O)c4)o3)C2=O)cc1,54.7% (active),
CCCOc1ccc(-c2nn(-c3ccccc3)cc2/C=C2\SC(=S)N(C3CCS(=O)(=O)C3)C2=O)cc1 (configuration not stated),-1.7% (inactive),
O=C(N=c1ccn(-c2nc3ccccc3nc2NS(=O)(=O)c2ccc(Cl)cc2)cc1)c1cccs1,19.3% (inactive),
CCCCc1ccc(-c2csc(/C(C#N)=C/c3ccco3)n2)cc1,49.9% (inactive),
N#C/C(=C/c1ccc(N2CCCCC2)o1)C(=O)Nc1ccc(Cl)cc1,44.8% (inactive),
O=C(N/N=C/c1cc(Br)ccc1O)c1ccncc1,3.3% (inactive),
Cc1ccc(N2CC(C(=O)Nc3nnc(SCC(=O)NCC4CCCO4)s3)CC2=O)cc1 (configuration not stated),0.9% (inactive),
O=S(=O)(Cc1ccccc1)NCC1CCCO1 (configuration not stated),-2.7% (inactive),
O=C(/C=C/Nc1cccc(F)c1)c1ccco1,1.5% (inactive),

SMILES,inhibition (at 20 µM),inhibition [1] [%]
Oc1c(/C=N/c2ccccn2)sc2ccccc12,6.4% (inactive),
O=[N+]([O-])c1ccc(N2N=C(c3ccccc3)CC2c2ccccc2O)cc1 (configuration not stated),38.9% (inactive),
O=c1[nH]nc(SCc2ccccc2Cl)n1-c1ccc2c(c1)OCCO2,-1.4% (inactive),
Cc1ccc(Nc2nc(N)c([N+](=O)[O-])c(N3CCOCC3)n2)cc1,-3.1% (inactive),
COc1ccc2nc(NC(=O)Cn3cnc4c(=O)n(C)c(=O)n(C)c43)sc2c1,4% (inactive),
CC1=CC(=C(C#N)c2nc3ccccc3s2)C=C(C)N1c1ccc(F)cc1,66.4% (active),
COc1ccc(Nc2ccccc2C(=O)O)cc1,3.4% (inactive),
O=c1[nH]c2ccccc2nc1/C=C(\O)c1cccs1,66.1% (active),
C=C1CCN([C@@H](C)C(=O)OCc2cccc(C)c2)S(=O)(=O)c2ccccc21,1.3% (inactive),
Nc1c(C(=O)OCC2CCCO2)c2nc3ccccc3nc2n1-c1ccc2c(c1)OCCO2 (configuration not stated),0.3% (inactive),
Cc1ccc(CNCc2ccc3c(c2)OCO3)cc1,2.9% (inactive),
CCOC(=O)c1c(C)[nH]c(C(=O)COC(=O)CCSc2ccccc2)c1C,0.3% (inactive),
CCN(CC)c1ccc(NC(=O)COC(=O)/C=C/c2nc3ccccc3s2)cc1,-1.3% (inactive),
NC(=O)c1c(NC(=O)C2COc3ccccc3O2)sc2c1CCN(Cc1ccccc1)C2 (configuration not stated),103% (active),54
CCOC(=O)C1Nc2ccc(Br)cc2C2C=CCC12 (configuration not stated),34.6% (inactive),
CCOc1ccc(NC(=O)C2CSC(c3ccncc3)=N2)cc1 (configuration not stated),1.2% (inactive),
O=C(Nc1cccc(O)c1)c1ccc([N+](=O)[O-])cc1Cl,0.3% (inactive),
O=C(NC(NC(=O)c1ccccc1)c1cccc([N+](=O)[O-])c1)c1ccccc1,4.1% (inactive),
O=C(NC(=S)Nc1ccccc1[N+](=O)[O-])c1ccccc1,-2.2% (inactive),
CN(C)n1cnc2ccsc2c1=O,1.1% (inactive),
Cc1c2ccccc2nc2c(F)c(NCCO)c(F)c(F)c12,23.4% (inactive),
Cn1c(=O)oc2cc(S(=O)(=O)N3CCCC(C(=O)N4CCc5ccccc5C4)C3)ccc21 (configuration not stated),2.2% (inactive),
COc1ccccc1NC(=O)C(C)OC(=O)C1CC(=O)N(c2ccc3c(c2)OCCO3)C1 (configuration not stated),1.1% (inactive),

SMILES,inhibition (at 20 µM),inhibition [1] [%]
Cc1nn(CC(=O)N2CCCC2)c(=O)c2nn(-c3ccccc3)c(C)c12,0.3% (inactive),
CCCN(CCC)c1nc2c(C)cccn2c(=O)c1/C=C1/SC(=S)N(Cc2ccco2)C1=O,49.5% (inactive),
O=C(CCS(=O)(=O)c1ccc2c(c1)NC(=O)CO2)NCCc1ccc(Cl)cc1,0.2% (inactive),
O=C1/C(=C/C=C/c2ccccc2)Oc2c1ccc(O)c2CN1CCN(CCO)CC1,128% (inactive),
CSC1=NSC2=NC(=O)/C(=C\c3cccs3)C(=N)N12,45.4% (inactive),
O=C(O)c1cc(Cl)c(Cl)cc1C(=O)N1CCOCC1,1.9% (inactive),
CN1CCN(C(=O)CCN2C(=O)c3ccccc3C2=O)CC1,-0.4% (inactive),
O=C(O)c1cccc(-n2cccc2C=C2C(=O)c3ccccc3C2=O)c1,30.1% (inactive),
CCOC(=O)C1Cc2c([nH]c3ccccc23)CN1 (configuration not stated),-0.5% (inactive),
NC1=NC[C@H](CC2CCCCC2)N1CCc1cc(C(F)(F)F)cc(C(F)(F)F)c1,0.6% (inactive),
CCOc1ccc(NC(=O)CSc2nc3ccsc3c(=O)n2CCC(=O)O)cc1,2.5% (inactive),
O=C1N/C(=N/NC(=O)c2cccc3ccccc23)S/C1=C\c1ccccc1OCc1ccccc1,80.3% (active),
CC(=O)NS(=O)(=O)c1ccc(N=c2ssc3c2-c2ccc(C)cc2NC3(C)C)cc1,52.5% (active),
Cn1c(=O)c2cc(S(=O)(=O)NCCC(=O)NC3CCCCCCC3)ccc2n(C)c1=O,70.9% (active),
CNC(=O)c1c(C)[nH]c(=S)c(C#N)c1-c1ccco1,4.3% (inactive),
N#C/C(=C/c1ccc(-c2cc(C(=O)O)cc(C(=O)O)c2)o1)c1nc2ccccc2s1,92.9% (active),
O=[N+]([O-])c1cc(Cl)cc(/C=N/Nc2nc3ccccc3s2)c1O,31.5% (inactive),
Cc1c(OC(C)C(=O)NCCCN2CCCC2=O)ccc2c3c(c(=O)oc12)CCCC3 (configuration not stated),-2.1% (inactive),
O=C(NN1C(=O)/C(=C/C=C/c2ccco2)SC1=S)c1ccncc1,68.5% (active),
CC1=Nc2ccccc2/C1=C/c1sc(=S)n(-c2cccc(C(=O)O)c2)c1O,112% (active),134
COc1ccccc1/C=C/C(=O)NCC(=O)n1nc(C)cc1C,0.9% (inactive),
Cc1ccc(N=Cc2c(O)n(-c3nccs3)c(=O)c3ccccc23)c(C)c1,75.3% (active),103
Cc1cc(-c2csc(NC(=O)c3ccc(=O)[nH]c3)n2)c(C)n1Cc1ccccc1,84.8% (inactive),2.3
